Screening data from PubChem BioAssay.
Sampled rows, rich in hits. Any-hit rate of the full collection: about 8.9%.
KB-V1 cytotox – qHTS assay for MDR1-selective chemotherapeutics: Primary screen using the drug-selected MDR subline cells KB-V1 | KB-V1 MDR cells viability, CellTiter-Glo, 72 h | Potency, µM (titrated, usually from 46.1 µM), actives largely listed as cytotoxic | 400,000 compounds, 3.4% hits; note: potency is the fitted concentration of half-maximal effect; % is set by controls: 0 for no effect and ±100 for the full control effect; nearly all actives have a fitted effect of over 60% in size
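Compound-treated KB-V1 multidrug-resistant cells, 72 h, 37 degrees C; viability by CellTiter-Glo. Fitted qHTS curves give the values.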
MCF10A rerep – A quantitative high throughput screen for small molecules that induce DNA re-replication in MCF 10a normal breast cells. MCF 10A DNA re-replication, Hoechst nuclear intensity, 48 h. Potency, µM (highest dose often 46.1 µM), for inactives: at the highest dose activity, positive = re-replication, hits mostly activators. 350,000 compounds, 2.9% hits. AID 624296, 2012; note: potency is the fitted concentration of half-maximal effect; % of control where 0% means no effect; nearly all actives have a fitted effect of over 50% in size
KB-3-1 cytotox – qHTS assay for MDR1-selective chemotherapeutics: Primary screen using the parental adenocarcinoma cell KB-3-1; KB-3-1 viability, CellTiter-Glo ATP luminescence, 72 h; Potency, µM (top dose mostly 46.1 µM), actives largely listed as cytotoxic; 400,000 compounds, 1.4% hits; AID 1347075, 2019; note: potency is the fitted concentration of half-maximal effect; % is set by controls: 0 for no effect and ±100 for the full control effect; nearly all actives have a fitted effect of over 60% in size
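Cytotoxicity measured as CellTiter-Glo luminescence after 72 h at 37 C. Compound titrations were pinned onto drug-naive KB-3-1 parental adenocarcinoma cells grown in DMEM with 10% FBS, and normalized data fitted to concentration-response curves.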
DRD3 agonist – qHTS of D3 Dopamine Receptor Agonist: qHTS; D(3) dopamine receptor (Homo sapiens), P35462; D3R DiscoveRx beta-arrestin cells, luminescence, 90 min; max activation, %; 410,000 compounds, 0.58% hits; in the data active = max activation above about 30%; note: 0% is about no effect
Target sequence (P35462 whole entry, looked up): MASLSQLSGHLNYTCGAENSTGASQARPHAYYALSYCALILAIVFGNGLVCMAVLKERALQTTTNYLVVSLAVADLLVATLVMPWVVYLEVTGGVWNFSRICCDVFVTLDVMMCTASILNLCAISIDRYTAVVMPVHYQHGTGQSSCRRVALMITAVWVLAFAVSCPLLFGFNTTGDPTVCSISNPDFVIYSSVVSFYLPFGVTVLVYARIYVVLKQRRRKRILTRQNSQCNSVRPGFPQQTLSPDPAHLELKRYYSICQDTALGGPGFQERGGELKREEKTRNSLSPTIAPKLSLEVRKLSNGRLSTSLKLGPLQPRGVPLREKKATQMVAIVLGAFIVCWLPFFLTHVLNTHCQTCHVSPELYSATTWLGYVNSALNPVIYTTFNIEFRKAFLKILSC
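Agonist-mode cell screen: cells plated at 1500/well and incubated overnight at 37 °C, then exposed to library compounds for 90 min at 37 °C. Detection reagent was added for 30–60 min at room temperature, and luminescence was read.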
SW480 rerep – A quantitative high throughput screen for small molecules that induce DNA re-replication in SW480 colon adenocarcinoma cells. 340,000 compounds, 1.8% hits. AID 624297, 2012. Potency, µM (series often up to 46.1 µM), for inactives: at the highest dose re-replication activation, usual class: activators. SW480 DNA re-replication, Hoechst DNA content imaging, 48 h; note: potency is the fitted concentration of half-maximal effect; % of control where 0% means no effect; nearly all actives have a fitted effect of over 55% in size
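250 cells/well; 23 nL cpd via pin tool; 48 hr, 37 C, 5% CO2; Hoechst 40 min; imager read of total nuclear intensity, ex 405/em 500-530 nm.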
D3 antag – qHTS of D3 Dopamine Receptor Antagonist: qHTS. D3R cells, DiscoveRx beta-arrestin luminescence, antagonist mode; stronger effect = lower value. max response, negative = inhibition, %. 360,000 compounds, 2.5% hits. AID 652054, 2013; in the data active = max response below about -50%; inconclusive = no clear call, values can overlap the other calls; note: % is set by controls: 0 for no effect and ±100 for the full control effect
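Cells expressing the human receptor were seeded at 1500 cells/well, incubated overnight at 37 degrees C in 5% CO2, then exposed to library compounds with dopamine controls for 90 minutes at 37 degrees C before luminescent detection.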
An asterisk follows results filed as active; i = inactive; ? = inconclusive; . = no result given; ! = a repeat was not active. Unless noted, calls come from the whole dose curve; as a rule, active = well fitted curve in the direction sought with a large enough effect; inconclusive = small, poorly fitted or top-dose-only effect, or another doubt; inactive = no such curve, though single readings can be large; an effect the other way counts as inactive or inconclusive.

SMILES	KB-V1 cytotox	MCF10A rerep	KB-3-1 cytotox	DRD3 agonist	SW480 rerep	D3 antag
COC(=O)C1C=CC(OC2OC(COC(C)=O)C(OC(C)=O)C(OC(C)=O)C2OC(C)=O)n2c(=O)n(-c3ccccc3)c(=O)n21 (stereo not drawn)	5.17µM*	1.64µM*	?	-3.3	?	?
Cc1coc2c1C(=O)C(=O)c1c-2ccc2c1CCCC2(C)C	7.31µM*	?	6.51µM*	0.0	7.8%	-16.2
C=CCc1cc(C)ccc1OCC(O)CN1CCN(c2ccccc2)CC1 (stereo not drawn)	i	5.9%	i	75.3*	2.8%	-23.7
O=Nc1c(O)n(Cc2ccc(Cl)cc2)c2ccccc12	i	?	i	2.0	13.4%	3.3
COc1cc(/C=N/Nc2ncc(C(F)(F)F)cc2Cl)cc(OC)c1O	20.6µM*	-3.6%	?	-5.4	-3.2%	-7.4
O=C1C(NS(=O)(=O)c2ccc(Br)cc2)=C(N2CCCCC2)C(=O)c2ccccc21	i	1.2%	i	-7.3	-2.1%	-20.5
CC(C)Cn1cnc2c(SCc3ccccc3F)nc(N)nc21	?	?	i	7.7	-14.0%	-1.6
COC(C[C@@H](O)C[C@@H](O)COCc1ccccc1)OC	i	-28.3%	i	-16.5	-1.4%	0.0
CCOCCCNC(=O)Cn1nc(CC)n2c(cc3c(OC)cccc32)c1=O	i	.	i	-13.2	.	.
CCN(CC)CCNC(=O)C1c2cc(OC)c(OC)cc2C(=O)N(C)C1c1cccs1 (stereo not drawn)	?	-1.8%	i	-17.4	-12.6%	-97.5*
CCCCCCCCCCCCCCCC(=O)O[C@@H]1CC(C)=C(/C=C/C(C)=C/C=C/C(C)=C/C=C/C=C(C)/C=C/C=C(C)/C=C/C2=C(C)C[C@@H](OC(=O)CCCCCCCCCCCCCCC)CC2(C)C)C(C)(C)C1	.	.	.	-4.6	.	.
N#Cc1ccsc1NC(=O)c1cnccn1	i	11.1%	i	-2.9	2.4%	-52.3*
O=C(NCc1ccc(Cl)cc1)C1CCCN(c2ncnc3c2nc2n3CCCCC2)C1 (stereo not drawn)	i	?	i	-14.7	-8.4%	-29.5
Cc1cc2oc(=O)cc(Cn3ncc(Cl)c(Cl)c3=O)c2cc1Cl	?	7.31µM*	13µM*	-9.7	2.59µM*	-77.1*
CCN(CC)S(=O)(=O)c1cccc(C(=O)Nc2ccccc2C(=O)Nc2ccc(OC)cc2)c1	?	.	i	4.4	.	.
Cc1ccc(NC(=O)c2sc3nc4c(cc3c2N)CN(Cc2ccccc2)CC4)cc1	i	.	?	7.3	.	.
CC(=O)c1c(C)[nH]c(C(=O)Nc2ccc(C)c(S(=O)(=O)N(C)C)c2)c1C	i	0.9%	i	-11.4	-17.2%	-5.3
CCCCN(CCCNC(=O)CN1N=C(c2ccc(C)cc2)CCC1=O)c1ccccc1	.	.	.	-4.6	.	.
CCCC(C)Sc1nc2c([nH]1)c(=S)n(C)c(=O)n2C (stereo not drawn)	8.2µM*	15.6%	?	4.2	?	1.8
O=C(C1CC1)N1CCN(c2nc3ccccc3s2)CC1	?	-2.2%	i	-11.0	1.2%	-13.9
CN(CCOc1ccccc1)CC(O)COCc1ccccc1F (stereo not drawn)	i	0.7%	i	-4.7	-9.1%	?
N#Cc1ncc(-c2ccc3c(c2)OCCOCCOCCOCCOCCO3)nc1C#N	i	4.4%	i	8.6	-2.5%	-1.9
CC(=O)Oc1c(I)cc(I)cc1C(=O)Nc1ccc(Cl)cc1	16.4µM*	7.31µM*	23.1µM*	8.0	?	-9.4
Cc1ccc(S(=O)(=O)CCC(=O)N2CCN(c3ccccc3O)CC2)cc1	i	?	i	0.5	9.2µM*	-7.1
CC(=O)Nc1ccc(NC(=O)CSc2nnc(-c3cccnc3)o2)cc1	i	0.0%	i	0.1	-6.8%	23.9
SMILES	KB-V1 cytotox	MCF10A rerep	KB-3-1 cytotox	DRD3 agonist	SW480 rerep	D3 antag
COc1ccc(C2NCCc3c2[nH]c2ccccc32)cc1CN1CCc2cc(OC)c(OC)cc2C1C (stereo not drawn)	i	?	i	-12.1	?	-11.6
COc1ccc(OC)c(-c2nn(-c3ccccc3)cc2C(=O)N2CCc3ccccc3C2)c1	i	9.7%	i	-2.2	-14.7%	9.7
O=C(NC(=S)Nc1cccc(Cl)c1N1CCCCC1)c1ccc2c(c1)OCCO2	14.6µM*	4.61µM*	i	-9.3	?	-9.2
COc1cccc(CNC(=O)CSc2n[nH]c(-c3ccccc3Cl)n2)c1	i	.	i	-1.9	.	.
OCC#CCSc1nnc(-c2ccc(Br)cc2)o1	?	3.8%	i	-6.0	1.3%	-21.6
COc1ccc2c(CN3CCCCC3)cc(=O)oc2c1	i	.	i	-7.1	.	-21.4
CCOC(=O)N1CCC(NC(=O)c2ccc3c(c2)N=C(CC)c2cc(C)ccc2S3)CC1	?	?	7.31µM*	-5.3	?	-3.0
O=Nc1c(O)n(Cc2ccc(Cl)cc2Cl)c2ccccc12	i	?	?	1.3	2.0%	-92.3*
Cc1ccc(C2(C(=O)N3CCC(n4nc(-c5ccccc5)oc4=O)CC3)CC2)cc1	i	20.6µM*	i	-0.4	-27.3%	0.1
O=S(=O)(/C(=C\c1ccc(C(F)(F)F)cc1)c1nc2ccccc2[nH]1)c1ccccc1	?	?	2.59µM*	-12.4	2.31µM*	-93.5*
C=CC[C@H](CC(=O)NCCO)C(=O)N[C@@H](COC(=O)[C@@H](CC=C)CC(=O)OC(C)(C)C)Cc1c[nH]c2ccccc12	i	-1.4%	i	1.2	3.0%	0.0
Cc1cccc(C(=O)N=c2c(C#N)cc3c(=O)n4cccc(C)c4nc3n2Cc2ccco2)c1	i	18.4µM*	?	-8.1	23.1µM*	0.0
CCc1ccc(NC(=O)CSc2nc3nc(C)cc(C)n3n2)cc1	13µM*!	11.9%	i	8.0	11.6%	16.9
O=C(COc1ccccc1-c1nc(-c2ccccc2)no1)Nc1ccc([N+](=O)[O-])cc1	i	.	i	5.9	.	.
CCc1ccccc1NC(=O)[C@@H](c1ccccc1)N1Cc2ccccc2C1=O	i	.	i	-3.8	.	.
COC(=O)CS(=O)(=O)c1nnc([C@H](Cc2ccccc2)NC(=O)OC(C)(C)C)o1	?	13µM*	?	6.3	?	-4.2
CN(C)c1ccc(N=Nc2ccccc2C(=O)OCC(=O)NCC2CCCCC2)cc1	7.31µM*	18.5%	i	-3.7	16.6%	-15.4
CCOC(=O)Cc1ccc(NC(=O)N2CC(CC)Oc3ccccc32)cc1 (stereo not drawn)	.	.	.	5.7	.	.
